The text below walks through data of PMC4336329 (PLoS ONE, 2015).

Screen size: about 310,000 compounds; about 14,000 (4.5%) showed an effect of 50% or more. Effects have a minus sign here. This is one part of a sample in which strong results are shown more often than they occur.
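Note: peak tail current of the secondary pulse compared with the same well before compound.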

For this experiment, the target named is human ether-à-go-go-related gene (hERG) potassium channel (human, UniProt Q12809). Description: primary screen, population patch clamp on CHO cells stably expressing hERG; higher = less effect of the substance.
Sequence of human ether-à-go-go-related gene (hERG) potassium channel (Q12809 whole entry, looked up): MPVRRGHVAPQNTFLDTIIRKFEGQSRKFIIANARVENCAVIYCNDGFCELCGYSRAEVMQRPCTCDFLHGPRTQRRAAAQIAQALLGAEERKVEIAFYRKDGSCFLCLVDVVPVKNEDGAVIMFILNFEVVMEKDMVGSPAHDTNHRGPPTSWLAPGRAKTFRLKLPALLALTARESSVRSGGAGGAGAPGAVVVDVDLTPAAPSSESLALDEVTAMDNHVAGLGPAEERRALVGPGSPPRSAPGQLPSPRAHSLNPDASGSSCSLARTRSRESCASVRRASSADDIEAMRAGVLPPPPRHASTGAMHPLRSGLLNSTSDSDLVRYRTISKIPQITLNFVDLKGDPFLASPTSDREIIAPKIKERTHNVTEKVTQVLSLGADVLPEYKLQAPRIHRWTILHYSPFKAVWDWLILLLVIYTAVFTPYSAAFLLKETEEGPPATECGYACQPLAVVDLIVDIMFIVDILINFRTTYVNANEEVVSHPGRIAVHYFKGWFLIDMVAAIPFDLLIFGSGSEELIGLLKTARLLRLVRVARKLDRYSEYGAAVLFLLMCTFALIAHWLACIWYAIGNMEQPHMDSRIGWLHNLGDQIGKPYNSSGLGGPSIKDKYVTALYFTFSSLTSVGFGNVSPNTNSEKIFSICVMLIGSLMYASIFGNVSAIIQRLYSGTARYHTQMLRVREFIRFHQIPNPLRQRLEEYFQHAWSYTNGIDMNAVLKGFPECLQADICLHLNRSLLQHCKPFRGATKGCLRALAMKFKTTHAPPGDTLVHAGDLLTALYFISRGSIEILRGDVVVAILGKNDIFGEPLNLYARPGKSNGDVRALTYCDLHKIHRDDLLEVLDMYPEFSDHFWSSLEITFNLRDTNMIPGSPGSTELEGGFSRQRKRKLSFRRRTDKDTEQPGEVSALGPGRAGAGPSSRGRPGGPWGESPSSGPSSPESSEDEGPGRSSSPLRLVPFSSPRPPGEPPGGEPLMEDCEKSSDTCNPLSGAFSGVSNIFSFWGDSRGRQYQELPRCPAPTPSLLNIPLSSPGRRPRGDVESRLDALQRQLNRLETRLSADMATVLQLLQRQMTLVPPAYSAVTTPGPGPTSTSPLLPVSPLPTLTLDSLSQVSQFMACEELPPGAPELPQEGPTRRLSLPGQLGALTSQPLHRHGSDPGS
Turning to `Cc1[nH]n(-c2ccccc2)c(=O)c1/C=N/N1C(=O)c2cccc3cccc(c23)C1=O`, the “hERG current change (%, negative = inhibition) at 10uM” value stood at 3.73%.

As for `COc1cc(Cl)ccc1OCc1cc(C(=O)N(C)CCc2c(C)n[nH]c2C)no1`, the “hERG current change (%, negative = inhibition) at 10uM” value is recorded as -19.5%.

Turning to `Clc1ccc(OCCN2CCN(c3ncnc4sccc34)CC2)cc1`, the “hERG current change (%, negative = inhibition) at 10uM” value was -81.2%.

Take `CCN1CCN(CCOc2ccc(Br)cc2C)CC1.O=C(O)C(=O)O`: the “hERG current change (%, negative = inhibition) at 10uM” value is -46.6%.

Take `CCOC(=O)c1nnn2c1nc(N1CCOCC1)c1ccccc12`: the “hERG current change (%, negative = inhibition) at 10uM” value came to -20.4%.

As to `CC(=O)c1cccc(NC(=O)c2cc(-c3cccs3)on2)c1`, the “hERG current change (%, negative = inhibition) at 10uM” value is on record as 27%.

Regarding `O=C(c1ccco1)N1CCN(Cc2nc3cc(Cl)ccc3c(=O)[nH]2)CC1`, the “hERG current change (%, negative = inhibition) at 10uM” value was -61.8%.

On to `CCOC(=O)N1CCN(S(=O)(=O)c2ccc(OC)cc2)CC1`, for which the “hERG current change (%, negative = inhibition) at 10uM” value is -4.57%.

With `CCCCn1c(SCC(=O)NCCOC)nc2ccc(N3CCOCC3)cc2c1=O`, the “hERG current change (%, negative = inhibition) at 10uM” value is recorded as -2.94%.

`O=c1c2[nH]c3ccccc3c2ncn1CCCn1ccnc1`: the “hERG current change (%, negative = inhibition) at 10uM” value is on record as -41.8%.

With `CCOC(=O)c1ccc(Nc2cc(C)nc3nc(C)nn23)cc1`, the “hERG current change (%, negative = inhibition) at 10uM” value is on record as -53%.

Turning to `Cc1ccc(/C=N/NC(=O)CSc2nc3ccccc3n2Cc2ccccc2)o1`, the “hERG current change (%, negative = inhibition) at 10uM” value is listed as -33.9%.

Turning to `COc1ccc(C(=O)COC(=O)c2cc(C)no2)c(OC)c1`, the “hERG current change (%, negative = inhibition) at 10uM” value is reported as 12%.

Consider `Cc1cc(OCC(=O)NC2CCN(Cc3ccccc3)CC2)c2c(C)cc(=O)oc2c1`, for which the “hERG current change (%, negative = inhibition) at 10uM” value was determined as -21.4%.

For `CCc1nnc(NC(=O)C2CCCN(S(=O)(=O)c3ccccc3)C2)s1` (centres unmarked), the “hERG current change (%, negative = inhibition) at 10uM” value amounted to 5.15%.

`CC(=O)Nc1ccc(C2=NN(c3ccccc3)C(c3cccs3)C2)cc1` (centres unmarked): the “hERG current change (%, negative = inhibition) at 10uM” value is on record as 7.7%.

`COCCNC(=O)c1ccc(CSCc2cccc(Cl)c2)o1`: the “hERG current change (%, negative = inhibition) at 10uM” value is -7.69%.

With `Cc1ccc2nc(-c3ccccc3)c(CN3CCN(c4ccccc4F)CC3)n2c1`, the “hERG current change (%, negative = inhibition) at 10uM” value is given as 1.85%.

For `COCCN(C(=O)CCCC(=O)Nc1ccccn1)C(C(=O)NC1CCCCC1)c1ccc(C)cc1` (centres unmarked), the “hERG current change (%, negative = inhibition) at 10uM” value was found to be -17.7%.

On to `C=CCN(C(=O)CCC(=O)Nc1cc(C)on1)C(C(=O)NC1CCCC1)c1ccc(CC)cc1` (centres unmarked), for which the “hERG current change (%, negative = inhibition) at 10uM” value is reported as -17.5%.

Regarding `COc1ccc(OC)c(NC(=O)N2CCCC(C(=O)c3ccccc3OC)C2)c1` (centres unmarked), the “hERG current change (%, negative = inhibition) at 10uM” value is 5.87%.

For the compound `CCOC(=O)[C@H]1CCC[C@@H](NS(=O)(=O)c2ccc(NC(C)=O)cc2)C1`, the “hERG current change (%, negative = inhibition) at 10uM” value was 14.1%.

Turning to `O=C(Nc1ccnn1C1CCN(Cc2ccc(O)c(Cl)c2)CC1)C1CCCC1`, the “hERG current change (%, negative = inhibition) at 10uM” value is given as -33%.

For the compound `CCOc1ccc(CC(=O)Nc2ccc(-c3ccc4nnc(C)n4n3)cc2)cc1`, the “hERG current change (%, negative = inhibition) at 10uM” value worked out at -40.4%.

For `CC(C)(C)c1cnnn1-c1ccc([N+](=O)[O-])cc1`, the “hERG current change (%, negative = inhibition) at 10uM” value turned out to be -8.46%.

With `O=C(NCc1ccc2c(c1)OCO2)C1CC(=O)N(CCc2ccccc2)C1` (centres unmarked), the “hERG current change (%, negative = inhibition) at 10uM” value was 3.54%.

In the case of `CCN1CCN(CCCCOc2ccccc2F)CC1.O=C(O)C(=O)O`, the “hERG current change (%, negative = inhibition) at 10uM” value turned out to be -9.65%.

`CCCCc1nc(C(N)=O)c2[nH]c(=O)n(-c3ccc(OC)cc3OC)c2n1`: the “hERG current change (%, negative = inhibition) at 10uM” value was determined as 1.88%.

On to `CCOc1cccc(CNc2ccc(O)cc2)c1OCc1ccc(Cl)cc1`, for which the “hERG current change (%, negative = inhibition) at 10uM” value is reported as 10.3%.

With `CN1CCN(CCCNC(=O)c2ccc(CSCc3cccc(Cl)c3)o2)CC1`, the “hERG current change (%, negative = inhibition) at 10uM” value is given as -40.2%.

As for `COc1ccc(CC(=O)N2CCC(Nc3nc4ccccc4n3Cc3ccc(F)cc3)CC2)cc1`, the “hERG current change (%, negative = inhibition) at 10uM” value is recorded as -71.7%.

As for `CCOC(=O)CSc1ccc2nnc(CCNS(=O)(=O)c3ccc(C)cc3)n2n1`, the “hERG current change (%, negative = inhibition) at 10uM” value turned out to be 4.23%.

On to `CCn1nc(CC(=O)O)c2ccccc2c1=O`, for which the “hERG current change (%, negative = inhibition) at 10uM” value is reported as 22.9%.

`OCCOCCn1c(C(CO)Nc2nc(-c3ccccc3Br)cs2)nc2ccccc21` (centres unmarked): the “hERG current change (%, negative = inhibition) at 10uM” value is given as -72%.

In the case of `C=CCn1c(Cc2cccs2)nnc1SCC(=O)Nc1cc(OC)cc(OC)c1`, the “hERG current change (%, negative = inhibition) at 10uM” value is -27.8%.

With `CCCNCCC(c1ccco1)c1ccccc1OC` (centres unmarked), the “hERG current change (%, negative = inhibition) at 10uM” value is on record as -41.8%.

Take `COC(=O)[C@@]1(Cc2ccc(F)cc2)[C@H]2c3cc(C(=O)N4CCCC4)n(CCc4c[nH]c5ccc(OC)cc45)c3C[C@H]2CN1C(=O)c1ccccc1`: the “hERG current change (%, negative = inhibition) at 10uM” value came to 3.92%.

For the compound `CC(C)C[C@@H](COc1ccccc1)N1CCN(CC(C)C)CCC1=O`, the “hERG current change (%, negative = inhibition) at 10uM” value is listed as -48.5%.

Consider `COc1ccc(N2CCN(C(=O)c3cccc(Cn4cc(Cl)cn4)c3)CC2)cc1`, for which the “hERG current change (%, negative = inhibition) at 10uM” value worked out at -48%.

As to `CCCCC(CC)C(=O)Nc1ccc(C#N)cc1` (centres unmarked), the “hERG current change (%, negative = inhibition) at 10uM” value is given as -52.5%.

In the case of `O=C(Nc1ccccc1)N1CCC(n2c(=O)[nH]c3ccccc32)CC1`, the “hERG current change (%, negative = inhibition) at 10uM” value is -8.18%.
